This passage reports inhibition results from PubChem BioAssay AID588689 (Southern Research Specialized Biocontainment Screening …, 2011).

The structures appear in SMILES notation. The campaign covered roughly 340,000 compounds. About 1,000 (0.29%) were called active. Rule as the data show it: inconclusive = inhibition above about 29% without an active follow-up result; inactive = below that. Only a sample is shown. Measured potencies and affinities stand elsewhere.

This experiment deals with Genome polyprotein (Dengue virus type 2 (strain 16681-PDK53)) (UniProt P29991). As to the kind of experiment: Dengue-2 NS5 methyltransferase inhibitors, primary screen, biochemical, confirmation dose response (AID 588689). The settings on record: Dengue-2 NS5 methyltransferase capping enzyme assay, at 25 µM, stronger effect = higher value.
Setting [1] is: measured here: pilot screen replicate inhibition.

In the case of `Cc1cc(C)c(NC(=O)c2ccc3c(c2)NC(=O)C(C)S3)c(C)c1` (configuration not stated), the inhibition is -0.76% (inactive).
On to `O=S(=O)(NCCc1ccc(F)cc1)c1ccc(F)cc1Br`, for which the inhibition was -1.99% (inactive). The inhibition under setting [1] is -0.92%.
`CCCCCC(=O)NNC1=NCC(Cc2cccc(Cl)c2)S1` (configuration not stated): the inhibition was -9.62% (inactive).
As to `CCN(Cc1cnn(C)c1)Cc1nc(Cc2ccccc2Cl)no1`, the inhibition was -2.18% (inactive).
On the same count and under the same terms, in the case of `CCCCN1C(=O)/C(=C2\SC(N3CCCCC3)=NC2=O)c2ccccc21` it was 1.1% (inactive).
`O=C(NCc1ccccc1)c1cccc(S(=O)(=O)N2CCCCC2)c1`: the inhibition is -8.7% (inactive).
Still for that read-out and setting: in the case of `COc1ccc(OC)c(/C=N/NC(=O)c2ccncc2)c1` it was -7.07% (inactive); in that of `CCc1ccccc1N(CC(=O)OC)S(C)(=O)=O`, 3.12% (inactive); in that of `O=C1OC2(c3ccccc31)c1ccccc1-c1ccccc12`, 8.53% (inactive).
As for `O=C1OC(c2ccccc2)(c2ccc(O)cc2)c2ccccc21` (configuration not stated), the inhibition is 0.78% (inactive).
Regarding `Cc1cc(O)ccc1C1(c2ccc(O)cc2C)OC(=O)c2ccccc21`, the inhibition was -9.01% (inactive).
`O=C1OC(c2ccccc2)(c2ccccc2)c2ccccc21`: the inhibition is -6.99% (inactive).
For `CC1CCCN(C(=O)c2nn(C)c3c2CS(=O)(=O)c2ccccc2-3)C1` (configuration not stated), the inhibition was -6.35% (inactive).
Same read-out and setting: next, `COc1ccc(/C=C/C(=O)NC(C)(C)C)cc1S(=O)(=O)N1CCOCC1`: 3.24% (inactive); `O=C(Nc1ccc2oc(=O)ccc2c1)c1cc([N+](=O)[O-])ccc1N1CCOCC1`: -4.64% (inactive); `Cc1ccc(OC(C)C(=O)N2CC(=O)Nc3ccccc32)cc1` (configuration not stated): 1.78% (inactive).
Still for that read-out and setting: next, `C[C@@H]1CN([C@@H](C)CO)C(=O)Cc2cc(NC(=O)Nc3ccc(F)cc3)ccc2O[C@@H]1CN(C)Cc1ccc(Cl)c(Cl)c1`: -10.3% (inactive); `Cc1nc(SCC(=O)NC(C)(C)C)c2c(-c3cccs3)csc2n1`: -9.82% (inactive); `COc1ccc(N2CCN(C(c3nnnn3C3CCCC3)C(C)C)CC2)cc1` (configuration not stated): -0.74% (inactive).
For `Cc1ccc(C)n1Cc1ccccc1Cl`, the inhibition is -24.6% (inactive).
For `C=CCNC(=O)COc1c(C)ccc(C)c1C`, the inhibition was -2.27% (inactive).
Same read-out and setting: in the case of `CCOC(=O)N1CCC(N2C(=O)c3ccc(C(=O)NCCC(C)C)cc3C2=O)CC1` it was -0.65% (inactive); in that of `O=C(Nc1ccc(C(=O)c2ccc(C(=O)O)c(C(=O)O)c2)cc1)c1ccccc1`, 6.21% (inactive); in that of `O=C(O)c1ccc(NC(=O)C(c2ccccc2)c2ccccc2)cc1`, -5.43% (inactive).
As to `CC(C)(C)C(=O)NC1=NN(c2c(Cl)cc(Cl)cc2Cl)C(=O)C1`, the inhibition is 6.11% (inactive).
Same read-out and setting: next, `NC1=NN(c2c(Cl)cc(Cl)cc2Cl)C(=O)C1`: -5.65% (inactive).
In the case of `CC(C)/C=C/C(=O)N1CCC(N2CCC(C(=O)NCC3CCCO3)CC2)CC1` (configuration not stated), the inhibition is 6.04% (inactive).
Take `O=C(NCc1ccccn1)c1cccc(S(=O)(=O)N2CCc3ccccc32)c1`: the inhibition is 5.83% (inactive).
In the case of `O=C(Nc1ccc(O)cc1C(=O)O)c1ccc2c(c1)C(=O)N(Cc1ccco1)C2=O`, the inhibition is -4.89% (inactive).
On the same count and under the same terms, next, `Cc1c(NC(=O)c2ccc3c(c2)C(=O)N(Cc2ccco2)C3=O)cccc1C(=O)O`: 6.25% (inactive).
Regarding `O=C1CSC(=S)N1/N=C/c1ccc2c(c1)OCCO2`, the inhibition is -7.17% (inactive).
With `Cc1ccc(OCC(=O)NCCNC(=O)c2cnccn2)cc1C`, the inhibition is -4.45% (inactive).
Still for that read-out and setting: in the case of `Oc1c(C(Nc2ccccn2)c2cccnc2)cc(Cl)c2cccnc12` (configuration not stated) it was -1.46% (inactive).
On to `COc1ccccc1C(NC(C)=O)c1cc(Cl)c2cccnc2c1O` (configuration not stated), for which the inhibition is -1.32% (inactive).
As to `CCOCCSc1n[nH]c(=O)n1CCc1ccccc1`, the inhibition is 0.65% (inactive).
On to `COC(=O)CCCC1=CC2=CC(=O)C(C)(OC(=O)C3CCCC3)C(=O)C2=CO1` (configuration not stated), for which the inhibition is -2.4% (inactive).
Regarding `CCCCC1=CC2=CC(=O)C(C)(OC(=O)C3CCCC3)C(=O)C2=CO1` (configuration not stated), the inhibition is -4.96% (inactive).
Same read-out and setting: in the case of `O=C(Nc1ccccc1N1CCCCC1)C1CC(=O)N(c2ccccc2F)C1` (configuration not stated) it was -1.45% (inactive).
With `COCCNc1nc2ccccc2n2cnnc12`, the inhibition is -9.27% (inactive).
Still for that read-out and setting: next, `O=[N+]([O-])c1cc(Br)c(Nc2ccccc2)c([N+](=O)[O-])c1`: 5.88% (inactive); `N#Cc1c2ccc([N+](=O)[O-])cc2[n+]([O-])n1-c1ccccc1`: 15.2% (inactive); `CCO[C@H]1OC(C(=O)N2CCN(C)CC2)=C[C@@H](c2ccc(C(F)(F)F)cc2)[C@@H]1CCCO`: -3.14% (inactive).
In the case of `CC1=NN(C(N)=S)C(=O)C1N=Nc1c(C)cc(C)cc1C` (configuration not stated), the inhibition is -2.39% (inactive).
The same measure, in the same setting: in the case of `CC1=NN(C(N)=S)C(=O)C1N=Nc1ccc(Br)cc1` (configuration not stated) it was 7.71% (inactive).
Regarding `Cc1ccc(Sc2c(C)[nH]n(C(C)(C)C)c2=O)cc1`, the inhibition is -4.77% (inactive). The inhibition under setting [1] amounted to 2.59%.
As to `Cc1ccc(Sc2sc(=O)n(C)c2S(=O)(=O)c2ccc(C)cc2)cc1`, the inhibition was -2.3% (inactive).
Same read-out and setting: next, `CCOc1ccc(OCc2ccc(C(=O)N(CC)CC)cc2)cc1`: -20% (inactive); `CCn1c(CSc2nccn2C)nc2cc(C(=O)O)ccc21`: 1.61% (inactive); `CCn1c(CSc2nnc(-c3ccncc3)n2C)nc2cc(C(=O)O)ccc21`: 7.11% (inactive).
On the same count and under the same terms, next, `O=C(CCn1c(=O)oc2ccc(Cl)cc21)NCCCN1CCOCC1`: -12.3% (inactive); `CCOc1ccc2nc(SCC(=O)NC3CCCc4ccccc43)sc2c1` (configuration not stated): -8.65% (inactive).
On to `O=C1NC2(CCCCCC2)Cc2ccccc21`, for which the inhibition is -4.23% (inactive).
As to `Cc1cc(SCC(=O)Nc2ccccc2)n2ncc(-c3ccccc3)c2n1`, the inhibition was -3.11% (inactive).
Take `Cc1ccc(NC(=O)c2ccc(-n3cccn3)c([N+](=O)[O-])c2)cc1`: the inhibition is 0.68% (inactive).
For `Cc1ccc(N2C(=O)c3ccccc3C2(O)c2ccccc2)cc1` (configuration not stated), the inhibition was -0.39% (inactive).
Take `O=C1c2ccccc2C(O)(c2ccccc2)N1c1ccncc1` (configuration not stated): the inhibition is -5.22% (inactive).
Same read-out and setting: in the case of `CC1CN(C(=O)c2nn(C)cc2[N+](=O)[O-])CC(C)O1` (configuration not stated) it was -1.37% (inactive); in that of `CCCCn1c(-c2cccnc2)nc2cc3[nH]c(=O)c(C(C)C)nc3cc21`, 4.01% (inactive); in that of `COc1ccccc1OCC#CCSc1ncccn1`, -53.6% (inactive).
As for `C#CCN(C[C@H]1[C@H](OC(=O)Nc2cccs2)[C@H](OC(=O)Nc2cccs2)C[C@H]2C(=O)N(c3ccccc3)C(=O)[C@@H]12)S(=O)(=O)c1ccc(C)cc1`, the inhibition was 2.32% (inactive).
For `COc1ccc(S(=O)(=O)/C(C#N)=C/Nc2cccc(F)c2)cc1`, the inhibition was -2.28% (inactive).
As for `Cc1ccc(NC(=O)/C(C#N)=N/Nc2ccc(C(=O)O)cc2)c(C)c1`, the inhibition is 3.18% (inactive).
In the case of `Cc1ccc(F)c(NC(=O)CCc2ccccc2)c1`, the inhibition was -5.56% (inactive).
On to `Cc1ccc(C)c2[nH]c(=O)c(CCNS(=O)(=O)c3ccccc3)cc12`, for which the inhibition is -0.7% (inactive).
As for `COc1cc(/C=C2\SC(=S)N(CCC(=O)Nc3ccccc3)C2=O)cc(OC)c1OC`, the inhibition was 0% (inactive).
As to `COc1cc(/C=C2\SC(=S)N(Nc3ccccc3)C2=O)cc(OC)c1OC`, the inhibition was -1.38% (inactive).
On to `Cc1ncsc1CCOC(=O)C12CC3CC(CC(C3)C1)C2`, for which the inhibition is -12.1% (inactive).
The same measure, in the same setting: next, `CCOC(=O)c1c(C)nc(C)c(C(=O)OCC)c1-c1ccc(OC)cc1`: 0.8% (inactive).
The same measure, in the same setting: in the case of `O=C(NC(Cc1c[nH]c2ccccc12)C(=O)Nc1ccc(OC(F)(F)F)cc1)c1cccs1` (configuration not stated) it was -0.91% (inactive); in that of `O=C1C(=O)c2c(ccc3ccccc23)-c2ccccc21`, 8.87% (inactive).
In the case of `O=C1C=C(O)c2cccc(O)c2C1=O`, the inhibition was 10.9% (inactive).
As for `COc1c(CC=C(C)C)cc(C2CC(=O)c3c(O)cc(O)cc3O2)cc1CC=C(C)C` (configuration not stated), the inhibition was 1.45% (inactive).
On the same count and under the same terms, in the case of `COc1cc(C2CC(=O)c3c(O)cc(O)cc3O2)ccc1O` (configuration not stated) it was -4.19% (inactive); in that of `O=C(Nc1ccccn1)c1ccc(Cl)c(S(=O)(=O)N2CCCC2)c1`, -10.4% (inactive); in that of `O=C(CCN1CCN(CCO)CC1)Nc1cccc(Br)c1`, 0% (inactive).
For `N#Cc1cc([N+](=O)[O-])ccc1NC(=O)COC(=O)C1CC2CCCC(C1)C2=O` (configuration not stated), the inhibition was -2.16% (inactive).
Turning to `CCOc1cc(/C=N\Nc2ccc([N+](=O)[O-])cc2)ccc1OCC(=O)Nc1ccc(C)c(C)c1`, the inhibition was 22% (inactive).
Same read-out and setting: next, `COc1cc(/C=N/NC(N)=O)ccc1OCC(=O)Nc1ccc(C)c(C)c1`: -9.1% (inactive); `CCC(=O)Nc1nnc(-c2cccs2)s1`: -6.55% (inactive); `COc1ccc(NS(=O)(=O)Cc2ccccc2)cc1OC`: 0% (inactive).
Regarding `CCN(CC)S(=O)(=O)c1ccc(OC)c(NS(=O)(=O)Cc2ccccc2)c1`, the inhibition is -2.33% (inactive).
As to `COc1cc(/C=C2/SC(N)=NC2=O)ccc1Oc1ccc([N+](=O)[O-])cc1[N+](=O)[O-]`, the inhibition is 4.51% (inactive).
Still for that read-out and setting: in the case of `COc1ccc([N+](=O)[O-])cc1NS(=O)(=O)Cc1ccccc1` it was -3.44% (inactive); in that of `CSc1ccc(S(=O)(=O)Nc2ccc3c(c2)NC(=O)CC3)cc1`, 0% (inactive); in that of `CN(CC(=O)Nc1ccc(Cl)c(C(F)(F)F)c1)C(=O)c1cccc2cccnc12`, 2.2% (inactive).
On the same count and under the same terms, next, `Cc1ccc(O)c(NC(=O)Cc2ccc3ccccc3c2)c1`: -11.9% (inactive).
Still for that read-out and setting: next, `CC(NC(=O)CCNS(=O)(=O)c1cccc2nonc12)c1ccccc1` (configuration not stated): -6.33% (inactive).
For `O=Cc1cn(CCC(=O)O)nc1-c1cccc(Cl)c1`, the inhibition is -3.9% (inactive).
Turning to `O=C(O)CCn1cc(C(=O)O)c(-c2ccccc2)n1`, the inhibition was -1.47% (inactive).
Same read-out and setting: next, `Cc1ccc(-c2nn(CCC(=O)O)cc2/C=C\C(=O)c2ccc(Br)cc2)cc1`: 7.02% (inactive); `NC(=S)N/N=C/c1cn(CCC(=O)O)nc1-c1cccc(Br)c1`: -15.9% (inactive).
On the same count and under the same terms, next, `O=C(O)CCn1cc(/C=C2\NC(=S)N(c3ccccc3)C2=O)c(-c2ccc(Br)cc2)n1`: 3.12% (inactive); `O=C(O)CCn1cc(/C=C2/NC(=S)N(c3ccccc3)C2=O)c(-c2ccccc2)n1`: 2.91% (inactive).
The same measure, in the same setting: in the case of `CCOC(=O)/C(C#N)=C/c1cn(CCC(=O)O)nc1-c1cccc(Cl)c1` it was -8.58% (inactive).
As to `O=Cc1cn(CCC(=O)O)nc1-c1cccc(Br)c1`, the inhibition was 14.3% (inactive).
